Data from PubChem BioAssay (Tox21).
Results filed as inconclusive are left out. The source made the active and inactive calls. Calls come from the whole dose curve.

Assays:
[1] = biological target: Acetylcholinesterase (Homo sapiens) (UniProt P22303); assay: Acetylcholinesterase (AChE) small molecule antagonists: colormetric cell-based qHTS assay (AID 1347395); note: nearly all actives have a fitted effect of over 30% in size
Summary of the method: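 Endogenous AChE of human neuroblastoma SH-SY5Y cells was measured with an Ellman-type DTNB/acetylthiocholine mix. Compound pretreatment lasted 30 min at 37 C; substrate reaction ran 90 min at 37 C.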

[2] = biological target: Acetylcholinesterase (Homo sapiens) (UniProt P22303); assay: Acetylcholinesterase (AChE) small molecule antagonists: enzyme-based qHTS assay (AID 1347397); settings: Potency: AChE enzyme activity inhibition; outcome: AChE enzyme activity inhibition; note: nearly all actives have a fitted effect of over 55% in size
Summary of the method: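 Enzyme inhibition was scored from DTNB-detected thiocholine formed by recombinant human AChE acting on acetylthiocholine. The 30 min compound preincubation and 10 min substrate reaction were both run at room temperature, with DMSO as vehicle control.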

[3] = biological target: Acetylcholinesterase (Homo sapiens) (UniProt P22303); assay: Acetylcholinesterase (AChE) small molecule antagonists: fluorescence cell-based qHTS assay (AID 1347398); settings: Potency: AChE activity; outcome: AChE activity; note: nearly all actives have a fitted effect of over 50% in size
Summary of the method: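 Endogenous acetylcholinesterase of SH-SY5Y neuroblastoma cells is measured in situ. After overnight attachment and 30 min compound exposure, cells receive acetylthiocholine and Thiolite Green; fluorescence is read after 40 min at room temperature.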

[4] = biological target: Acetylcholinesterase (Homo sapiens) (UniProt P22303); assay: Acetylcholinesterase (AChE) small molecule antagonists: enzyme-based qHTS assay with human liver microsomes (AID 1347399); settings: Potency: qHTS inhibition; outcome: qHTS inhibition; note: nearly all actives have a fitted effect of over 60% in size
Summary of the method: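 Recombinant human AChE (50 mU/mL in the enzyme mix) and human liver microsomes (0.25 mg/mL final) were preincubated with compound and NADPH (0.25 mg/mL final) for 30 min at 37 C. Acetylthiocholine/DTNB was then added; thiocholine was read colorimetrically after 10 min at room temperature.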
% is set by controls: 0 for no effect and ±100 for the full control effect.

Chain of Acetylcholinesterase (Homo sapiens) (P22303 whole entry, looked up): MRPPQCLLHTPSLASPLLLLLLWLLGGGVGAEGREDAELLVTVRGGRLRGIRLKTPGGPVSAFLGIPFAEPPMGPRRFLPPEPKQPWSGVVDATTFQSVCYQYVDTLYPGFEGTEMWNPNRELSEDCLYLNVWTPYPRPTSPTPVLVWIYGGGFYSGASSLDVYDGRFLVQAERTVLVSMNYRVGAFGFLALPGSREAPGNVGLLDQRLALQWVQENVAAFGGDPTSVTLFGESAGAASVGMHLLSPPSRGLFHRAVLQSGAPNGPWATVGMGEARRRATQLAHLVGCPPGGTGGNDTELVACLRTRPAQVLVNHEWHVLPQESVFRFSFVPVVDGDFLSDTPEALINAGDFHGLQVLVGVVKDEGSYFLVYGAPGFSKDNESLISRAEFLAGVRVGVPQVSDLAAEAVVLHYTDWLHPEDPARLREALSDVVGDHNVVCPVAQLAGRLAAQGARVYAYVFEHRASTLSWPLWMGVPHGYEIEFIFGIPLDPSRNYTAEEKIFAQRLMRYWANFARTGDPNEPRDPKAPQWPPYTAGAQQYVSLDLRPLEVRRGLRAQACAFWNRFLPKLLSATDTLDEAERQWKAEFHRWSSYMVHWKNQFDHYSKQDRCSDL

O=C(Oc1cccc2cccnc12)c1ccccc1
inactive: Potency [1] | Potency [2] | Potency [3] | Potency [4]

CC(S)C(C)S (stereo not given)
inactive: Potency [1] | Potency [2] | Potency [3] | Potency [4]

CCCCCCCCc1ccc(S(=O)(=O)O)cc1
inactive: Potency [1] | Potency [2] | Potency [3] | Potency [4]

C=CC(=O)OCC1CCCO1 (stereo not given)
inactive: Potency [1] | Potency [2] | Potency [3] | Potency [4]

CCCCC1=NC2(CCCC2)C(=O)N1Cc1ccc(-c2ccccc2-c2nn[nH]n2)cc1
inactive: Potency [1] | Potency [2] | Potency [3] | Potency [4]

C=CC(=C)CC/C=C(\C)CCC=C(C)C
inactive: activity, negative = inhibition [1] -2.99% [at 23.6 µM] | activity change, negative = inhibition [2] 0.554% [at 23.6 µM] | activity change, negative = inhibition [3] -5.88% [at 23.8 µM] | activity change, negative = inhibition [4] -0.162% [at 23.6 µM]

NCCCN1CCOCC1
inactive: Potency [1] | Potency [2] | Potency [3] | Potency [4]

N#CCCOCCC#N
inactive: Potency [1] | Potency [2] | Potency [3] | Potency [4]

C=CCCCCCCCCCCCC
inactive: Potency [1] | Potency [2] | Potency [3] | Potency [4]

CCCCOCCOC(=O)CCCCCCCCC(=O)OCCOCCCC
inactive: Potency [1] | Potency [2] | Potency [3] | Potency [4]

CCOc1ccccc1O[C@H](c1ccccc1)[C@H]1CNCCO1
inactive: outcome [1] | outcome [2] | outcome [3] | outcome [4]

CC(=O)OC1C2(C)CCC(C2)C1(C)C (stereo not given)
inactive: Potency [1] | Potency [2] | Potency [3] | Potency [4]

O=CC1CC1
inactive: Potency [1] | Potency [2] | Potency [3] | Potency [4]

OC(CN1CCC(Cc2ccc(F)cc2)CC1)c1ccc(Cl)cc1 (stereo not given)
inactive: Potency [1] | Potency [2] | Potency [3] | Potency [4]

Brc1cc(-c2ccc(Br)c(Br)c2Br)cc(Br)c1Br
inactive: Potency [1] | Potency [2] | Potency [3] | Potency [4]

CC(C)c1ccc2oc3nc(N)c(C(=O)O)cc3c(=O)c2c1
inactive: Potency [1] | Potency [2] | Potency [3] | Potency [4]

O=C(OCCc1ccccc1)c1ccccc1
inactive: Potency [1] | Potency [2] | Potency [3] | Potency [4]

CC(=O)c1cc(C)oc1C
inactive: Potency [1] | Potency [2] | Potency [3] | Potency [4]

COc1ccc(Cl)cc1C
inactive: Potency [1] | Potency [2] | Potency [3] | Potency [4]

C=CCOCC(O)CO (stereo not given)
inactive: Potency [1] | Potency [2] | Potency [3] | Potency [4]

CC(=O)S[C@H](C(=O)N[C@H]1Cc2ccccc2[C@H]2CCC[C@@H](C(=O)O)N2C1=O)C(C)C
inactive: Potency [1] | Potency [2] | Potency [3] | Potency [4]

CC[C@H](NC(=O)c1cc(F)ccc1NS(=O)(=O)c1cccc2cccnc12)c1ccccc1
inactive: Potency [1] | Potency [2] | Potency [3] | Potency [4]

CC(C)=CCC[C@H](C)CCO
inactive: Potency [1] | Potency [2] | Potency [3] | Potency [4]

CC(=O)OCC1=C(C(=O)O)N2C(=O)[C@@H](NC(=O)CSc3ccncc3)[C@H]2SC1
inactive: Potency [1] | Potency [2] | Potency [3] | Potency [4]

COc1ccc(/C=C/S(=O)(=O)NC(=O)c2ccc(C)cc2Cl)cc1
inactive: Potency [1] | Potency [2] | Potency [3] | Potency [4]

OCCNCc1ccccc1
inactive: Potency [1] | Potency [2] | Potency [3] | Potency [4]

CCCCCCCOC(=O)c1ccccc1C(=O)OCCCCCCC
inactive: Potency [1] | Potency [2] | Potency [3] | Potency [4]

CCCCCCCCCCCCCC(=O)OCC(O)CO (stereo not given)
inactive: Potency [1] | Potency [2] | Potency [3] | Potency [4]

CCCN(CCC)c1c([N+](=O)[O-])cc(C(F)(F)F)c(N)c1[N+](=O)[O-]
inactive: Potency [1] | Potency [2] | Potency [3] | Potency [4]

CC(=O)NC(=O)c1ccccc1O
inactive: Potency [1] | Potency [2] | Potency [3] | Potency [4]

CCNC(=O)NCc1cccc(Cl)c1
inactive: Potency [1] | Potency [2] | Potency [3] | Potency [4]

CC(C)COC(=O)COc1ccc(Cl)cc1Cl
inactive: Potency [1] | Potency [2] | Potency [3] | Potency [4]

FC(F)(F)C(F)(F)C(F)(F)C(F)(F)C(F)(F)C(F)(F)CCI
inactive: Potency [1] | Potency [2] | Potency [3] | Potency [4]

C1C[C@@H]2[C@H]3CC[C@H](C3)[C@@H]2C1
inactive: Potency [1] | Potency [2] | Potency [3] | Potency [4]

CCCCOc1ccc(N)cc1
inactive: Potency [1] | Potency [2] | Potency [3] | Potency [4]

CCC(C)C(=O)OC (stereo not given)
inactive: Potency [1] | Potency [2] | Potency [3] | Potency [4]

CN(CCCN1c2ccccc2CCc2ccccc21)CC(=O)c1ccc(Cl)cc1
inactive: Potency [1] | Potency [2] | Potency [3] | Potency [4]

O=C[C@H](O)[C@@H](O)[C@H](O)[C@H](O)CO
inactive: Potency [1] | Potency [2] | Potency [3] | Potency [4]

c1ccc(B(c2ccccc2)c2ccccc2)cc1
inactive: Potency [1] | Potency [2] | Potency [3] | Potency [4]

CN1CCN(C(=O)C2CCCCC2)CC1
inactive: Potency [1] | Potency [2] | Potency [3] | Potency [4]

c1ccc2sc(SN(C3CCCCC3)C3CCCCC3)nc2c1
inactive: Potency [1] | Potency [2] | Potency [3] | Potency [4]

CCc1cc(C2=C(C(=O)O)N(c3ccccc3C(F)(F)F)S(=O)(=O)c3ccccc32)cc2c1OCO2
inactive: Potency [1] | Potency [2] | Potency [3] | Potency [4]

CCOc1ccccc1O
inactive: Potency [1] | Potency [2] | Potency [3] | Potency [4]

COC(=O)/C=C/C(C)=C\C=C\C(C)=C\C=C\C=C(C)\C=C\C=C(C)\C=C\C(=O)O
inactive: Potency [1] | Potency [2] | Potency [3] | Potency [4]

C[C@@H]1CC[C@H]2C(C)(C)[C@H]3C[C@@]12CC[C@@]3(C)O
inactive: Potency [1] | Potency [2] | Potency [3] | Potency [4]

CCCCCCCCCCc1ccccc1
inactive: Potency [1] | Potency [2] | Potency [3] | Potency [4]

O=C(O)c1ccccc1-c1ccc(C(F)(F)F)cc1
inactive: Potency [1] | Potency [2] | Potency [3] | Potency [4]

COCCc1ccccn1
inactive: Potency [1] | Potency [2] | Potency [3] | Potency [4]

CCOC(=O)c1nc(C(Cl)(Cl)Cl)n(-c2ccc(Cl)cc2Cl)n1
inactive: Potency [1] | Potency [2] | Potency [3] | Potency [4]

CC(C)=CCC/C(C)=C/COC=O
inactive: Potency [1] | Potency [2] | Potency [3] | Potency [4]
